Here are results for 34 compounds from PubChem BioAssay (NCATS).

“And” between values parts separate entries of the source, which are not always exact repeats. Equal entries are not always repeated. Records with an inconclusive call do not appear. Values without a mark were called inactive. The source made the active and inactive calls. Unless noted, calls come from the whole dose curve; as a rule, active = well fitted curve in the direction sought with a large enough effect; inconclusive = small, poorly fitted or top-dose-only effect, or another doubt; inactive = no such curve, though single readings can be large; an effect the other way counts as inactive or inconclusive.

Sequence of Tyrosine-protein kinase Yes (Homo sapiens) (P07947 whole entry, looked up): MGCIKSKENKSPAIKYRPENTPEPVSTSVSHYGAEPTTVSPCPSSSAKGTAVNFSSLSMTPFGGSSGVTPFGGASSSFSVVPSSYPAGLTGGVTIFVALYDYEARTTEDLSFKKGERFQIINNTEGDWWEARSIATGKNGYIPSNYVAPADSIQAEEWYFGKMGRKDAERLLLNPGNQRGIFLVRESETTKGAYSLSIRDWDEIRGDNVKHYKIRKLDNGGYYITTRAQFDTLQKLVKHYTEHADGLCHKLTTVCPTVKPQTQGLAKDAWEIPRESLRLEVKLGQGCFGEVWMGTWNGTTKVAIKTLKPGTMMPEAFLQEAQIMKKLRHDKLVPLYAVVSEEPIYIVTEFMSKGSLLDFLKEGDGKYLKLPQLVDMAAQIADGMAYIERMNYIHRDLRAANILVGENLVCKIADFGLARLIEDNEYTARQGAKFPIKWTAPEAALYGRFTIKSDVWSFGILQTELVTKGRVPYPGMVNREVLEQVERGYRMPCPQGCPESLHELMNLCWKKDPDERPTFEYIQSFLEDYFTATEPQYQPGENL
Sequence of Tumor necrosis factor (Homo sapiens) (P01375 whole entry, looked up): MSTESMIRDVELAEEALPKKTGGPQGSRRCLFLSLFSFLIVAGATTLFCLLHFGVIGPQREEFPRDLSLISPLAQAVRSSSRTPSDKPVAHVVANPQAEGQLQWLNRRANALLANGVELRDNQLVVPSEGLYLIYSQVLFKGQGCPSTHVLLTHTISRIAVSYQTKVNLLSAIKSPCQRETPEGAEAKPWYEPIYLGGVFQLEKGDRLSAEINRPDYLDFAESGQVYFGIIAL
Sequence of Nuclear receptor ROR-gamma (Homo sapiens) (P51449 whole entry, looked up): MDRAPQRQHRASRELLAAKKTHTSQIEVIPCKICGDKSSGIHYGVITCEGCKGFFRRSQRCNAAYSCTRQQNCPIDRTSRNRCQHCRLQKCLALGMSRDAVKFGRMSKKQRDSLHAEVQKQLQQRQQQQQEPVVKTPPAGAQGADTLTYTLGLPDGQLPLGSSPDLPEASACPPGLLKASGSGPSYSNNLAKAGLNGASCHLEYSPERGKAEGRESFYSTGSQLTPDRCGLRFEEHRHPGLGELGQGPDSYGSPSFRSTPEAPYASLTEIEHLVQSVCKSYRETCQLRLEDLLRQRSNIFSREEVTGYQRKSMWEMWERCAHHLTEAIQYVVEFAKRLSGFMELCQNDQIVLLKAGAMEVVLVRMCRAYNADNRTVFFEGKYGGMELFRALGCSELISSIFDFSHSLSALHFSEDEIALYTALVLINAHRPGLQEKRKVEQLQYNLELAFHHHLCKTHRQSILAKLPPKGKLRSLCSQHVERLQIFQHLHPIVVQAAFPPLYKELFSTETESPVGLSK

Test system in one test: not listed separately
Nature of the test: qHTS assay for small molecule agonists of the antioxidant response element (ARE) signaling pathway (AID 651741; active = well fitted activation curve with a large enough effect in the signal ratio; the % refers to the signal ratio; note: potency is the fitted concentration of half-maximal effect; for activation: % of control where 0% means no effect). The settings on record: HepG2 ARE-bla reporter, beta-lactamase FRET ratio, 16 h; series mostly up to 96 µM; activation: at the top concentration. An outline of the steps:
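Beta-lactamase reporter expression driven by the antioxidant response element in HepG2 cells was detected by fluorescence with LiveBLAzer B/G FRET substrate (2 h, room temperature) following 16 h compound treatment at 37 C.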
Background: Quantitative high-throughput screening tests each substance at several concentrations.
Regarding `Cn1cnc([N+](=O)[O-])c1Sc1ncnc2nc[nH]c12`, the Potency was 27.3 µM (active) and 37.6 µM (active).

Turning to `NC(=O)c1cnccn1`, the “activation” value was 6.24%.

With `O=C1CCC(N2C(=O)c3ccccc3C2=O)C(=O)N1` (centres undefined), the “activation” value was 0.683%.

Turning to `CNC[C@H](O)c1cccc(O)c1`, the “activation” value is 4.2%.

As for `CC(=O)Oc1ccccc1C(=O)O`, the “activation” value was 2.54%.

In the case of `CCCC(CCC)C(=O)O`, the Potency result is “inactive”.

As to `Cc1[nH]c(=O)c(C#N)cc1-c1ccncc1`, the “activation” value is 1.03%.

Take `NS(=O)(=O)c1cc2c(cc1Cl)NC=NS2(=O)=O`: the “activation” value was 5.65%.

Take `Cc1ccccc1C(OCCN(C)C)c1ccccc1` (centres undefined): the “activation” value is -6.64%.

Test system in a further test: not listed separately
As to the kind of experiment: qHTS assay for small molecule activators of the p53 signaling pathway (AID 651743; active = well fitted activation curve with a large enough effect in the signal ratio, not every such curve was filed as active; the % refers to the signal ratio; note: potency is the fitted concentration of half-maximal effect; for activation: % of control where 0% means no effect). The conditions noted are these: HCT-116 p53RE-bla, beta-lactamase FRET ratio, 16 h; activation: hits give high values. An outline of the steps: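 Here HCT-116 cells with an integrated p53-responsive beta-lactamase gene were incubated with compounds (16 hours, 37 C) after a 5-hour plating period; beta-lactamase activity was detected as fluorescence intensity via B/G FRET substrate.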
Consider `Cn1cnc([N+](=O)[O-])c1Sc1ncnc2nc[nH]c12`, for which the Potency was 25.1 µM (active) and 28.2 µM (active).

For the compound `O=NN(CCCl)C(=O)NCCCl`, the activation was 14.7%.

As for `NC(=O)c1cnccn1`, the activation is 0.545% and -2.21%.

In the case of `O=C1CCC(N2C(=O)c3ccccc3C2=O)C(=O)N1` (centres undefined), the activation is -2.08%.

On to `CC(=O)Oc1ccccc1C(=O)O`, for which the activation is -2.89% and -7.19% and 1.5%.

Take `NC(N)=NC(=O)c1nc(Cl)c(N)nc1N`: the activation was -2.4%.

On to `Cc1[nH]c(=O)c(C#N)cc1-c1ccncc1`, for which the activation was -6.25%.

As to `NS(=O)(=O)c1cc2c(cc1Cl)NC=NS2(=O)=O`, the activation is -2.13%.

Turning to `Cc1ccccc1C(OCCN(C)C)c1ccccc1` (centres undefined), the activation is -4.64%.

Test system in another test: not listed separately
Nature of the test: qHTS assay for small molecule activators of the nuclear factor-kappa B (NF-kB) signaling pathway (AID 651749; active = well fitted activation curve with a large enough effect in the signal ratio; the % refers to the signal ratio; note: % of control where 0% means no effect). The conditions noted are these: NF-kB-bla ME-180 cells, beta-lactamase FRET ratio, 16 h; hits give high values. The essentials:
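Beta-lactamase reporter expression, controlled by NF-kB response elements in ME-180 cells, was quantified fluorometrically via FRET disruption; cells at 2,000/well had been incubated with 23 nL test compound for 16 hr.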
Regarding `Cn1cnc([N+](=O)[O-])c1Sc1ncnc2nc[nH]c12`, the activation was -1.21% and -0.92%.

As to `O=NN(CCCl)C(=O)NCCCl`, the activation is -1.3%.

On to `NC(=O)c1cnccn1`, for which the activation is -0.539% and -2.05%.

On to `O=C1CCC(N2C(=O)c3ccccc3C2=O)C(=O)N1` (centres undefined), for which the activation is -0.119%.

With `O=c1[nH]cnc2[nH]ncc12`, the activation is 1.17%.

As for `CNC[C@H](O)c1cccc(O)c1`, the activation is -0.433%.

In the case of `CC(=O)Oc1ccccc1C(=O)O`, the activation is -1.39% and 0.118% and -2.43%.

On to `NC(N)=NC(=O)c1nc(Cl)c(N)nc1N`, for which the activation was -0.363%.

In the case of `CCCC(CCC)C(=O)O`, the activation was 0.312% and -3.31% and -0.945%.

Take `Cc1[nH]c(=O)c(C#N)cc1-c1ccncc1`: the activation is -0.647%.

For the compound `NS(=O)(=O)c1cc2c(cc1Cl)NC=NS2(=O)=O`, the activation was -0.0978%.

For the compound `Cc1ccccc1C(OCCN(C)C)c1ccccc1` (centres undefined), the activation is 2.9%.

The next test deals with Tumor necrosis factor (Homo sapiens) (UniProt P01375). As to the kind of experiment: qHTS assay to identify small molecules that stimulate Tumor Necrosis Factor-alpha (TNF-alpha) secretion (AID 651757; active = well fitted curve in the direction sought with a large enough effect in the signal ratio; the % refers to the signal ratio; note: 0% is about no effect). The conditions noted are these: Human cells, HTRF 665/615 ratio; series mostly up to 92.2 µM; activation (TNF-alpha secretion): at the top concentration. The essentials:
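THP-1 cells, 3000/well; compound 17 hrs, 37 C; add cryptate/XL665 anti-TNF-alpha antibody pair; 3 hr RT; TR-FRET (HTRF) read of secreted TNF-alpha. Quantitative HTS format.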
Consider `NC(=O)c1cnccn1`, for which the “activation (TNF-alpha secretion)” value is 1.18%.

With `O=c1[nH]cnc2[nH]ncc12`, the “activation (TNF-alpha secretion)” value is -0.467%.

For the compound `CC(=O)Oc1ccccc1C(=O)O`, the outcome was inactive.

As for `NC(N)=NC(=O)c1nc(Cl)c(N)nc1N`, the “activation (TNF-alpha secretion)” value is 0.0682%.

As for `CCCC(CCC)C(=O)O`, the “activation (TNF-alpha secretion)” value was -0.197%.

Test system in the next test: not listed separately
As to the kind of experiment: qHTS assay for environmental chemicals that activate the Aryl hydrocarbon Receptor (AhR) signaling pathway (AID 651777). Note: % of control where 0% means no effect; nearly all actives have a fitted effect of over 15% in size. The conditions noted are these: 1A2-DRE human hepatoma cells, luciferase, 24 h; hits give high values. The essentials: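 AhR activation is scored as a rise in luciferase from a stable DRE–CYP1A2 promoter construct in human hepatoma cells. Treatment lasts 24 hr at 37 C; detection uses One-Glo after 30 min at room temperature.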
Consider `Cn1cnc([N+](=O)[O-])c1Sc1ncnc2nc[nH]c12`, for which the activation was -4.71% and -5.39%.

Turning to `Cc1cc2c(C(C)C)c(O)c(O)c(C=O)c2c(O)c1-c1c(C)cc2c(C(C)C)c(O)c(O)c(C=O)c2c1O`, the activation is -3.15%.

`O=NN(CCCl)C(=O)NCCCl`: the activation is 0.58%.

Regarding `NC(=O)c1cnccn1`, the activation is -0.771% and 0.812%.

As for `O=C1CCC(N2C(=O)c3ccccc3C2=O)C(=O)N1` (centres undefined), the activation is -0.0215%.

Consider `O=c1[nH]cnc2[nH]ncc12`, for which the activation was -0.722%.

Consider `NC[C@H](O)c1ccc(O)c(O)c1`, for which the activation was 0.207%.

Take `CNC[C@H](O)c1cccc(O)c1`: the activation was -0.659%.

For `CC(=O)Oc1ccccc1C(=O)O`, the activation was 0.977% and -1.01% and -0.15%.

Consider `NC(N)=NC(=O)c1nc(Cl)c(N)nc1N`, for which the activation is 6.31%.

On to `Cc1[nH]c(=O)c(C#N)cc1-c1ccncc1`, for which the activation was 0.896%.

With `NS(=O)(=O)c1cc2c(cc1Cl)NC=NS2(=O)=O`, the activation was -1.42%.

Consider `Cc1ccccc1C(OCCN(C)C)c1ccccc1` (centres undefined), for which the activation is 0.382%.

A further test concerns the target Nuclear receptor ROR-gamma (Homo sapiens) (UniProt P51449). Nature of the test: qHTS assay for small molecule antagonists of the retinoid-related orphan receptor gamma (ROR-gamma) signaling pathway (AID 651802).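 Note: CHO cells with doxycycline-induced ROR-gamma expression; luciferase reporter luminescence driven by ROR response element; % is set by controls: 0 for no effect and ±100 for the full control effect; nearly all actives have a fitted effect of over 60% in size.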 The settings on record: ROR-gamma antagonist cell reporter assay; series mostly up to 92.2 µM; activity change, negative = inhibition: at the top concentration. The essentials: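 Luciferase read-out: ONE-Glo luminescence after 30 min at room temperature, following 16hr doxycycline induction at 37C, 5% CO2 of CHO cells with TET-inducible ROR and RORE-LUC reporter; decreased luminescence = reduced reporter activity.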
Regarding `NC(=O)c1cnccn1`, the “activity change, negative = inhibition” value was 12.8%.

On to `O=c1[nH]cnc2[nH]ncc12`, for which the “activity change, negative = inhibition” value was -17.8%.

On to `CC(=O)Oc1ccccc1C(=O)O`, for which the call was inactive.

Turning to `NC(N)=NC(=O)c1nc(Cl)c(N)nc1N`, the “activity change, negative = inhibition” value was -1.19%.

With `NS(=O)(=O)c1cc2c(cc1Cl)NC=NS2(=O)=O`, the “activity change, negative = inhibition” value is 16.6%.

Another test addresses Tyrosine-protein kinase Yes (Homo sapiens) (UniProt P07947). As to the kind of experiment: qHTS for small molecule inhibitors of Yes1 kinase: Primary Screen (AID 686947).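 For activity change, negative = inhibition: plate controls were DMSO with enzyme for no effect and no-enzyme DMSO wells for full effect.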 Note: nearly all actives have a fitted effect of over 60% in size. Note: potency is the fitted concentration of half-maximal effect. The settings on record: Yes1 kinase biochemical qHTS inhibition; series mostly up to 76.9 µM; activity change, negative = inhibition: at the top concentration. The essentials: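 In this qHTS format, inhibition is expressed relative to DMSO controls with enzyme (maximum) and without enzyme (minimum). The 60 min room-temperature reaction uses 0.1 mM ATP, with ADP detected by luminescence.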
On to `C[C@@H]1C[C@H]2[C@@H]3CCC4=CC(=O)C=C[C@]4(C)C3(F)[C@@H](O)C[C@]2(C)[C@@]1(O)C(=O)CO` (some centres undefined), for which the Potency is 34.5 µM (active).

In the case of `COc1ccccc1[C@H](c1cccc2ccccc12)[C@@](C)(C#N)C(=O)N1CCC(c2cccc(C(F)(F)F)c2)CC1`, the “activity change, negative = inhibition” value was 14.4%.

In the case of `COc1ccc2c3n(c(=NC(=O)c4cccnc4)nc2c1OC)CCN3`, the “activity change, negative = inhibition” value is -8.62%.

As to `Cc1csc(NC(=O)c2sc3nc4c(c(C(F)(F)F)c3c2N)CCC4)n1`, the “activity change, negative = inhibition” value was -11.4%.

For the compound `CC(C)(N)C(=O)N[C@H](COCc1ccccc1)C(=O)N1CCC2(CC1)CN(S(C)(=O)=O)c1ccccc12`, the “activity change, negative = inhibition” value is 12.6%.

For `CC(C)OC(=O)C1=CN(C(=O)c2ccc(F)c(F)c2)CC(C)(C)c2c1[nH]c1ccccc21`, the “activity change, negative = inhibition” value was -1.76%.

For `CC(c1cc2ccccc2s1)N(O)C(N)=O` (centres undefined), the “activity change, negative = inhibition” value was 12.8% [at 154 µM].

For `NC(=O)c1ccc(-c2nc(-c3ccc4c(c3)OCO4)c(-c3ccccn3)[nH]2)cc1`, the Potency result was “inactive”.

Turning to `O=C1[C@H](Cc2ccc(O)cc2)N2C(=O)CCN(C(=O)NCc3ccccc3)[C@H]2CN1Cc1cccc2ccccc12`, the “activity change, negative = inhibition” value is 15.6%.

For the compound `CC1(C)SCCN(S(=O)(=O)c2ccc(OCC#CCO)cc2)[C@@H]1C(=O)NO`, the “activity change, negative = inhibition” value was 8.34%.

For the compound `CC[C@@H](C)[C@H](NC(=O)[C@H](CC1CCCCC1)NC(=O)c1ccno1)C(=O)N1CCC2(CCc3ccccc32)CC1`, the “activity change, negative = inhibition” value was -0.717%.

For the compound `Nc1ncnc2nc(-c3ccc(N4CCOCC4)nc3)cc(-c3cccc(Br)c3)c12`, the Potency was 3.45 µM (active).

Take `O=C(O)[C@@H](c1ccc(OCc2ccc3ccccc3n2)cc1)C1CCCC1`: the “activity change, negative = inhibition” value was 7.09%.

For `Cc1cc(Nc2nc(N[C@@H](C)c3ncc(F)cn3)ncc2Cl)n[nH]1`, the Potency is 0.772 µM (active).

For the compound `CCOC(=O)C1=C[C@@]2(CC)CCCN3CCc4c(n1c1ccccc41)[C@H]32`, the “activity change, negative = inhibition” value is -2.12% [at 47.8 µM].

Regarding `NC(N)=NC(=O)c1nc(Cl)c(N)nc1N`, the “activity change, negative = inhibition” value was -24.5%.

Regarding `CCN(CC)CCCC(C)Nc1nc(C)cc(Nc2ccc3nc(C)cc(N)c3c2)n1` (centres undefined), the “activity change, negative = inhibition” value is -8.83%.

`CCCc1nn(C)c2c(=O)[nH]c(-c3cc(S(=O)(=O)N4CCN(C)CC4)ccc3OCC)nc12`: the “activity change, negative = inhibition” value was -8.99%.

Consider `CN[C@@H](C)C(=O)N[C@H]1CCCC[C@H]2CC[C@@H](C(=O)N[C@@H](c3ccccc3)c3cn(CCCCc4ccc(CCCCn5cc([C@@H](NC(=O)[C@@H]6CC[C@@H]7CCCC[C@H](NC(=O)[C@H](C)NC)C(=O)N76)c6ccccc6)nn5)cc4)nn3)N2C1=O`, for which the “activity change, negative = inhibition” value is -18.2%.

Take `O=c1[nH]c(-c2ccc(C(F)(F)F)cc2)nc2c1CSCC2`: the “activity change, negative = inhibition” value is 7.32%.

As to `Fc1ccc(Cl)cc1-c1nc(Nc2ccncc2)c2nccnc2n1`, the “activity change, negative = inhibition” value is -24.4%.
